Assay [1] has as its target Nuclear receptor coactivator 3 (Homo sapiens) (UniProt Q9Y6Q9). In words: NCOA3 GAL4-fusion reporter inhibition – cell-based, luminescence, quadruplicate, confirmation (AID 588792;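 active means mean inhibition over 43.08%, the solvent-only control mean plus 3 SD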;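 further: 0% = DMSO treated cells and 100% = gossypol at 36 µM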). The conditions noted are these: HEK293 GAL4-SRC3 luciferase reporter, at 3.6 µM, stronger effect = higher value. A general note: A reporter such as luciferase makes a cellular process visible.
Assay [2] relates to transactivating tegument protein VP16 (Human herpesvirus 1), Gal4-VP16 luciferase reporter. In words: repression of VP16-driven luciferase reporter – cell-based, luminescence, high throughput, counter-screen for SRC3 inhibitor project (AID 588794). The conditions noted are these: mammalian cells, at 3.6 µM, stronger effect = higher value.
Assay [3] concerns the target Nuclear receptor coactivator 1 (Homo sapiens) (UniProt Q15788). Briefly: NCOA1 GAL4-fusion reporter inhibition – cell-based, luminescence, quadruplicate, confirmation (AID 588820;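 active means mean inhibition above 46.68%, the untreated control wells mean plus 3 SD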;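 further: 0% = DMSO wells and 100% = gossypol 36 µM treated wells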). The conditions noted are these: HEK293 GAL4-SRC1 luciferase reporter, at 3.6 µM, stronger effect = higher value.
Assay [4] can be described thus: repression of VP16-driven luciferase reporter – cell-based, luminescence, high throughput, counter-screen for SRC1 inhibitor project (AID 588824; in the data active means inhibition above about 25%). The conditions noted are these: cell-based VP16 transactivation luciferase luminescence; at 3.6 µM; stronger effect = higher value.
Assay [5] in a line: StAR promoter reporter inhibitors, counter-screen for LRH-1 inverse agonist project, cell-based, luminescence, high throughput (AID 651611; in the data active means inhibition above about 28%). The conditions noted are these: StAR promoter luciferase reporter counterscreen, at 3.6 µM, stronger effect = higher value.
Assay [6] deals with Nuclear receptor subfamily 5 group A member 2 (Homo sapiens) (UniProt O00482). Briefly: NR5A2 activity suppression in reporter cells – cell-based, luminescence, confirmation (AID 651613; in the data active means inhibition above about 42%;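 further: HEK293T cells co-transfected with LRH-1 and StAR promoter luciferase reporter; 0% = vehicle wells and 100% = parental cells lacking receptor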). The conditions noted are these: cell-based LRH-1 luciferase reporter, inverse agonism; at 3.6 µM; stronger effect = higher value.
Sequence of Nuclear receptor subfamily 5 group A member 2 (Homo sapiens) (O00482 whole entry, looked up): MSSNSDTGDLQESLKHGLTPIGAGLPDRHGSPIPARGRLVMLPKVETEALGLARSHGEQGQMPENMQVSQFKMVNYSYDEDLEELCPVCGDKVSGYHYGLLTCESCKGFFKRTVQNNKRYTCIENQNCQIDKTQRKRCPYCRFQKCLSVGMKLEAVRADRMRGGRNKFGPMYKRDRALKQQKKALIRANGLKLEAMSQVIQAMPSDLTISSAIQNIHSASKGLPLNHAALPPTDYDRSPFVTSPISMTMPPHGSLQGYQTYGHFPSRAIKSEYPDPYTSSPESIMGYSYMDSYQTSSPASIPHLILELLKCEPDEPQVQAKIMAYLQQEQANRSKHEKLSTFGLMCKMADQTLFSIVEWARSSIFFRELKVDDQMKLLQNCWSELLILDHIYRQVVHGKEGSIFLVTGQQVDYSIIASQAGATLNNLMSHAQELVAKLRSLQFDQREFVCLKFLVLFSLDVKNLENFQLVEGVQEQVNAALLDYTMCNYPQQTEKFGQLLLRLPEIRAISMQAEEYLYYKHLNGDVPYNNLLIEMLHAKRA
Assay [7] has as its target Steroidogenic factor 1 (Homo sapiens) (UniProt Q13285). In words: inverse agonism at SF1 nuclear receptor – cell-based, luminescence, high throughput, counter-screen for LRH-1 inverse agonist project (AID 651614; in the data active means inhibition above about 44%;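 further: cells cotransfected with StAR promoter reporter and SF1 expression vector; 0% = vehicle on cells with receptor and 100% = vehicle on cells lacking receptor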). The conditions noted are these: cell-based SF1 luciferase reporter, at 3.6 µM, stronger effect = higher value. For orientation: The purpose of a counterscreen is to sort out artefacts and off-target activity.

Assay [8] is described as follows: compounds suppressing VP16-driven luciferase signal – cell-based, luminescence, high throughput, counter-screen for LRH-1 inverse agonist project (AID 651615; in the data active means inhibition above about 33%). The conditions noted are these: Gal4-VP16 luciferase reporter cells, at 3.6 µM, stronger effect = higher value.

SMILES strings stand for the structures. A number with no mark means an inactive call. Activity calls are given as the source filed them. Unless noted, no stated cut-off is given here; in the data, active means inhibition above about 30%; inactive means the rest.

Sequence of Nuclear receptor coactivator 1 (Homo sapiens) (Q15788 whole entry, looked up, the tested form may be a part): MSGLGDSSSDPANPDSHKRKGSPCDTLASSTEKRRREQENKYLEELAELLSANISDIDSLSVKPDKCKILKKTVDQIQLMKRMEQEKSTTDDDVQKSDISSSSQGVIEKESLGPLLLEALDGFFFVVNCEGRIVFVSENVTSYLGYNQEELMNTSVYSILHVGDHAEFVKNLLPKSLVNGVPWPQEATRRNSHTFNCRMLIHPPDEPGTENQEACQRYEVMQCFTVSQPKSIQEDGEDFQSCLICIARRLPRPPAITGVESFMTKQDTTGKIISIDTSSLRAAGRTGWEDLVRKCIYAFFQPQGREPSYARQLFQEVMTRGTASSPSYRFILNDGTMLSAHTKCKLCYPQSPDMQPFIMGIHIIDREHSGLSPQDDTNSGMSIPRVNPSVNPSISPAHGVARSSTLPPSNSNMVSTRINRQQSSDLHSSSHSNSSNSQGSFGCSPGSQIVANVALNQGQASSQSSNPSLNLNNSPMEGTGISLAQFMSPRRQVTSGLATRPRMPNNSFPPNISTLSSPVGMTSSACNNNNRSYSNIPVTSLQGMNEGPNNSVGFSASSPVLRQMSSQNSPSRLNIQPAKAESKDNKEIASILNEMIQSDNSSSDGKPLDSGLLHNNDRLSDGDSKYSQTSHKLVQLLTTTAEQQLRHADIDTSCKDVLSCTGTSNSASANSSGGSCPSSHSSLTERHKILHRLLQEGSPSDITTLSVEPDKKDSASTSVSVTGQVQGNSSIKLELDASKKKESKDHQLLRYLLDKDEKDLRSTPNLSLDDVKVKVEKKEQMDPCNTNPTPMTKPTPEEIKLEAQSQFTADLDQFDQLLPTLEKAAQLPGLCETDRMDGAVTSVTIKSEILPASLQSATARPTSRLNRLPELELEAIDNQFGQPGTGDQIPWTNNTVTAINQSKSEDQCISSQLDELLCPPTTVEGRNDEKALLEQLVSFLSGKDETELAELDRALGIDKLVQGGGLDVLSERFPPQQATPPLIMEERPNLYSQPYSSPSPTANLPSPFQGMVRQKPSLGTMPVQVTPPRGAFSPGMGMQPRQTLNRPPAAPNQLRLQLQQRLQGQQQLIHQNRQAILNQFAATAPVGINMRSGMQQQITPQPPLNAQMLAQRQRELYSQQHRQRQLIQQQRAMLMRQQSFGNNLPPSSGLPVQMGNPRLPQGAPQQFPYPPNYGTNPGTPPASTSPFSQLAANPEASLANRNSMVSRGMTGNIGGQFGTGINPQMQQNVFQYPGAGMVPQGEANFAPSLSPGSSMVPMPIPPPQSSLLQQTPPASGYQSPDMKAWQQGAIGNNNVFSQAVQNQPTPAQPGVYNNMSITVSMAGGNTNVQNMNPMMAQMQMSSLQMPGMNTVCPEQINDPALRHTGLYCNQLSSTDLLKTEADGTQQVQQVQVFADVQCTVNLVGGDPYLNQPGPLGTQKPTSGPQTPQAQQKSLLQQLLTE
Sequence of Nuclear receptor coactivator 3 (Homo sapiens) (Q9Y6Q9 whole entry, looked up, the tested form may be a part): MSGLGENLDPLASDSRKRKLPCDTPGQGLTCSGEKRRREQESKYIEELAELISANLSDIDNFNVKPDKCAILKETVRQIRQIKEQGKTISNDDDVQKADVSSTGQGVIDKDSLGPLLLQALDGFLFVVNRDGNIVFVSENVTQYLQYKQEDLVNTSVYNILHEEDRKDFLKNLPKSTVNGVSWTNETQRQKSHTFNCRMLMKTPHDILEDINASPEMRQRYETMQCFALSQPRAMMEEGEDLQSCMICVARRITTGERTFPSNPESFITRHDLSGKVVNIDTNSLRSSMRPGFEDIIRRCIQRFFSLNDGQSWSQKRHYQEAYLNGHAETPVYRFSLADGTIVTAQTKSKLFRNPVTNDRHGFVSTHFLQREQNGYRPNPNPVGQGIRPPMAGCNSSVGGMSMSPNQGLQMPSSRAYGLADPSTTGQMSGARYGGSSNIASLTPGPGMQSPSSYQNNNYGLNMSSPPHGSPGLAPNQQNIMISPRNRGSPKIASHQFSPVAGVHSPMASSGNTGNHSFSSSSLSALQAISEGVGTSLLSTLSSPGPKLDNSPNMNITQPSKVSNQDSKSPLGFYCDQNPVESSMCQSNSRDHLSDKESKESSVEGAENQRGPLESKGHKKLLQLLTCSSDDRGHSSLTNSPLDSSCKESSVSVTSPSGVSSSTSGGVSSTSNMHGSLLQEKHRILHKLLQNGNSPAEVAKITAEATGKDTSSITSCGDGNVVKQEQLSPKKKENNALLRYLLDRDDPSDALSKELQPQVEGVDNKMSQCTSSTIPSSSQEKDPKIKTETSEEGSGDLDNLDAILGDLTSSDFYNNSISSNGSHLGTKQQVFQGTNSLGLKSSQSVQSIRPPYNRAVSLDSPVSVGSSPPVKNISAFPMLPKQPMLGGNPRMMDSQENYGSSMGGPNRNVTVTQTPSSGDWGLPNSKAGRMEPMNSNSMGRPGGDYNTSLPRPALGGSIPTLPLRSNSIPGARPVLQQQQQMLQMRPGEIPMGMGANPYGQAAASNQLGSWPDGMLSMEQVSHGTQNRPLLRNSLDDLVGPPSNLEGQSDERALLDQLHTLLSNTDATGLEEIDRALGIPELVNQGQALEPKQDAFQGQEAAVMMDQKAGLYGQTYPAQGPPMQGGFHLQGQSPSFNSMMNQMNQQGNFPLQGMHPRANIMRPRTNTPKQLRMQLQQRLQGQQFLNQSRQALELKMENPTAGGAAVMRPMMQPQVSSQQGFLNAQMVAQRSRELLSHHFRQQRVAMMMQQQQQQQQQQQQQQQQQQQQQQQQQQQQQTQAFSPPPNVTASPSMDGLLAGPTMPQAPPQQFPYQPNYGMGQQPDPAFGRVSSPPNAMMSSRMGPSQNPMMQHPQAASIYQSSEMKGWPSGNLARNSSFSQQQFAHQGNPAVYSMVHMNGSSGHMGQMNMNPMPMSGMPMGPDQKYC
Sequence of Steroidogenic factor 1 (Homo sapiens) (Q13285 whole entry, looked up): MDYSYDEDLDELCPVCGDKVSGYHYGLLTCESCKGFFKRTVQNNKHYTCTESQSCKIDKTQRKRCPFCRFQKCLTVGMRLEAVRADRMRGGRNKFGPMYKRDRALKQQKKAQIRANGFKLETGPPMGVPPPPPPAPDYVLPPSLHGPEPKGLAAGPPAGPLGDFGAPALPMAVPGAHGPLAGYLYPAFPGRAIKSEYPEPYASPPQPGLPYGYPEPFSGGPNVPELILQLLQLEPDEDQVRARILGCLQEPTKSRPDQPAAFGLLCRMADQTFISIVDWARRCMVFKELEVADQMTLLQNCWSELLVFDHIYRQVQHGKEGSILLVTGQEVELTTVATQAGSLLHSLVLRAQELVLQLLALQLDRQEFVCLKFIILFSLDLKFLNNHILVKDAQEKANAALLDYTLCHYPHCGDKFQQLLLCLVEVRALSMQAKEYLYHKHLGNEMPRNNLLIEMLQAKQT

One may read the inhibition as the relative decrease from the control value, in per cent. For the compound `CC1(C)CC2CC(C)(CN2S(=O)(=O)c2ccc(C(=O)Nc3ccc(S(=O)(=O)N4CCOCC4)cc3)cc2)C1` (stereo not drawn), the inhibition in assay [1] is 24.1%; in assay [2], 42.4% (active); in assay [3], 4.08%; in assay [4] it was 44.1% (active); in assay [5] it was 22.1%; in assay [6], 53.1% (active). The inhibition in assay [7] is 46.4% (active); in assay [8], 57.8% (active).
For `CC(=NNC(=S)Nc1cccc(Cl)c1)c1ccccn1`, the inhibition in assay [1] is 71% (active); in assay [2], 66.5% (active); in assay [3] it was 44.7%; in assay [4], 65.1% (active); in assay [5] it was 76.5% (active); in assay [6] it was 90.8% (active). For the same compound, the figures for the inhibition in assay [7] and in assay [8] were 91.1% (active) and 75.7% (active), respectively.
With `COc1ccc(C=C2CS(=O)(=O)CC(=Cc3ccc(OC)cc3)C2=O)cc1`, the inhibition is 29.7% in assay [1]; 46.8% (active) in assay [2]; -73.9% in assay [3]; 55.9% (active) in assay [4]; 43.9% (active) in assay [5]; 83% (active) in assay [6]. Also, the inhibition in assay [7] was 83.7% (active); in assay [8] it was 80.1% (active).
On to `Cc1cccc(C(=O)Nc2sc3c(c2C(=O)O)CCCC3)c1`, for which the inhibition in assay [1] was 37.5%; in assay [2], 59.1% (active); in assay [3] it was 25.5%; in assay [4], 58.2% (active); in assay [5], 53.6% (active); in assay [6] it was 85.8% (active). In addition, the inhibition in assay [7] was 82.3% (active); in assay [8] it was 68.9% (active).
As to `CCC1(OC(=O)CN(C)C)C(=O)OCc2c1cc1n(c2=O)Cc2cc3c(N)cccc3nc2-1` (stereo not drawn), the inhibition in assay [1] was 89.8% (active); in assay [2] it was 65.3% (active); in assay [3], 62.3% (active); in assay [4] it was 54.6% (active); in assay [5] it was 83.5% (active); in assay [6], 103% (active). The inhibition was 90.5% (active) in assay [7] and 68.1% (active) in assay [8].
Consider `Cc1cc(C)nc(NC(N)=NCCc2ccccc2)n1`, for which the inhibition in assay [1] was 75.9% (active); in assay [2], 46.3% (active); in assay [3], 51.5% (active); in assay [4], 49.1% (active); in assay [5], 58.4% (active); in assay [6], 109% (active). Moreover, the inhibition in assay [7] is 88.2% (active); in assay [8] it was 93.5% (active).

The values above are taken from PubChem BioAssay.
